Structures are written as SMILES. Among all 48,000 compounds or so, about 13,000 (27%) showed an effect of 50% or more. The list shows a part of the results.

This assay relates to Wolbachia pipientis. The assay is described as follows: Anti-Wolbachia Cell-Based Screen. Format: functional. The arrangement: scale not given: in the data most compounds retested in dose-response had high values. To be noted: 5 µM.
As to `CC(C)[C@H](NC(=O)NC1CCS(=O)(=O)C1)C(=O)NCc1cccnc1` (stereo partly specified), the “Percent Effect” value is listed as 1.711%.

Consider `N#Cc1c(F)cccc1N1CCC(NS(=O)(=O)c2cccs2)CC1`, for which the “Percent Effect” value was found to be -19.03%. The same measure for `Cc1cc(C)c(CNC(=O)NCCNc2cnccn2)c(=O)[nH]1`: 6.343%; for `CC(C)NC(=O)NCc1cc(-c2cccc(Cl)c2)nn1C`: 128.3%.

For `Cc1ccc(F)c(OC2(C(=O)O)CCN(C(=O)c3ccco3)CC2)c1`, the “Percent Effect” value was -23.64%. Under `CCC[C@H]1CN(Cc2cncn2C)C[C@@H]1NC(=O)C1(COC)CCC1` stands -8.158%; under `CCNc1ncc(C(=O)N(C)CCc2nc3cc(Cl)ccc3[nH]2)cn1`, -2.741%; under `COCC1CCN(S(=O)(=O)N2C[C@H](c3ccccc3)[C@@H](N)C2)CC1`, -1.102%. The same measure for `CN(C)CCN1CCOCC2(CCCN(C(=O)c3ccoc3)C2)C1.O=C(O)C(F)(F)F.O=C(O)C(F)(F)F` (stereo unspecified): -7.918%. Under `CN1CCN(C(=O)NC2CCCC2)Cc2cccnc21.O=C(O)C(F)(F)F` stands -7.276%; under `CSCC(=O)N1CCC(c2nccn2Cc2cscn2)CC1`, -14.72%.

For `CN(C)CCN1CCC(CNCc2c[nH]nc2C(C)(C)C)CC1`, the “Percent Effect” value is recorded as 106%.

As to `O=C(NC1CC1)C1CNCCN1C(=O)CCc1ccc2c(c1)OCO2` (stereo unspecified), the “Percent Effect” value was 13.7%. Under `Cc1ncncc1-c1ccnc(NC(C)C)n1` stands 107.6%.

As for `O=C(Nc1cc(C(F)(F)F)c[nH]c1=O)C1CCCNC1` (stereo unspecified), the “Percent Effect” value is 107.9%. `c1ccc(C2CN(c3ncnc4[nH]cnc34)CCO2)cc1` (stereo unspecified): the “Percent Effect” value is listed as 11.05%.

Turning to `Fc1cccc(CNCC2OCCc3cn(CC4CCOCC4)nc32)c1.O=C(O)C(F)(F)F` (stereo unspecified), the “Percent Effect” value is on record as -13.58%. With `COc1ccc(N2CCN(C[C@@H](C)CO)CC2=O)cc1`, the “Percent Effect” value is on record as -31.81%. For `COCc1nc(N2CCC(CCO)CC2)c2cnn(C)c2n1`, the “Percent Effect” value is given as -4.999%.

`Cc1n[nH]c(C2CN(C(=O)c3ccn(C)c(=O)c3)CCO2)n1` (stereo unspecified): the “Percent Effect” value was 0.6849%. Under `CCN(Cc1nccn1C)C(=O)c1ccc(NCc2cnn(C)c2)nc1` stands -21.14%; under `Cc1nccn1-c1ccc(=O)n(CCNC(=O)c2c(F)cccc2Cl)n1`, 122.2%. Under `COc1ncnc2c1CCN(Cc1nccs1)CC2.O=C(O)C(F)(F)F` stands 2.06%; under `COc1cccc(CN(C)C(=O)CCC(=O)c2ccc(Cl)cc2)c1OC`, -4.229%; under `CCN1CC[C@]2(CN(C(=O)[C@H]3CCCO3)C[C@H]2c2ccccc2)C1=O`, -5.714%. Turning to `CN(C)C(CNC(=O)CCNC(=O)OCC(F)(F)F)c1ccsc1` (stereo unspecified), the “Percent Effect” value is reported as -11.09%.

For the molecule `O=C(Cc1ccco1)N1C[C@H]2CCC[C@@]2(COCc2cccnc2)C1`, the “Percent Effect” value was -4.256%. Under `Cc1ccc(CNC2CC3(CCN(CCO)CC3)c3ccccc32)s1.O=C(O)C(F)(F)F.O=C(O)C(F)(F)F` (stereo unspecified) stands 107.2%.

For `Cc1nc(NC(=O)c2cccnc2N2CCOCC2)sc1C`, the “Percent Effect” value is -47.07%. Under `CC(C)CC(=O)N1CCCn2cnc(CNS(C)(=O)=O)c2C1` stands 117%; under `Cn1ccnc1C(O)(CCNCc1ccc(Cl)o1)C(F)(F)F` (stereo unspecified), -7.652%. Consider `CCc1ccc(CNc2cc(-c3ccoc3C)nn2CCO)o1`, for which the “Percent Effect” value is listed as -16.42%.

Take `CCN(CC)Cc1nnc2sc(-c3cc(C(C)C)[nH]n3)nn12`: the “Percent Effect” value is 118.1%. Under `CCCC(C#N)NC(=O)CCCOc1cccc(C(C)=O)c1` (stereo unspecified) stands 17.87%; under `F[C@@H]1CN(Cc2cccnc2)C[C@@H]1OCc1nc2ccccc2[nH]1`, 10.94%; under `CC(C)C(O)C(C)(C)CNC(=O)NCc1ccc(-n2cncn2)cc1` (stereo unspecified), -5.14%. Under `CCc1ccc(CN2CCC3(CC2)C(=O)N(C)CCN3CC2CC2)cc1.O=C(O)C(F)(F)F` stands -26.46%; under `Nc1nc(CN2CCOC(Cn3cccn3)C2)nc2ccccc12` (stereo unspecified), 54.57%; under `Cc1nn(C)cc1CN1CCC(c2ncc(Cl)cc2S(C)(=O)=O)CC1`, 110.1%.

Regarding `Cc1cc(C)n2c(CCCNS(=O)(=O)c3ccccc3)nnc2n1`, the “Percent Effect” value was determined as 105.2%. As to `CCNC(=O)N1CCN(c2nc3ccccc3n2C)CC1`, the “Percent Effect” value was 113.5%. Regarding `CCc1nnc(CN2CCC(C3CCCCCN3C(=O)C3CC3)CC2)o1` (stereo unspecified), the “Percent Effect” value was 5.041%. The same measure for `Fc1ccc(CNc2ccccc2Cn2cncn2)cc1`: -15.58%; for `Cc1noc(COCC(=O)N2CCCC(c3nccs3)C2)n1` (stereo unspecified): -1.591%; for `CCOC(=O)C1(Cc2ccccc2)CCCN(Cc2nccn2CC)C1` (stereo unspecified): 6.244%. The same measure for `O=C(NCC1OCCc2cn(CC3CC3)nc21)c1ccsc1` (stereo unspecified): -6.452%; for `CCCOC1CCCN(c2ncnc3c2CCN(C(=O)C2CC2)C3)C1` (stereo unspecified): 1.517%; for `COc1c(CNCc2cccc(CN3CCOCC3)c2)c(C)nn1C`: -5.316%. Consider `c1cc(CNCc2ccnc(N3CCCC3)c2)c2c(c1)OCCCO2`, for which the “Percent Effect” value is -11.45%.

On to `Cc1cccc(S(=O)(=O)N2C[C@@H]3C[C@@H](c4nnc(C)[nH]4)O[C@@H]3C2)c1`, for which the “Percent Effect” value was 102.4%. Take `CCc1ccc2c(c1)C(CCNC(=O)c1sccc1C)C(=O)N2` (stereo unspecified): the “Percent Effect” value is -0.3397%. Under `COc1ccc(-c2n[nH]c(C)c2CC(=O)NCC2CCOCC2)cc1` stands 94.98%; under `COc1cccc(OCCNCc2c(C)nn(C)c2N(C)C)c1`, -5.717%; under `O=C(CCn1cccc1)N1CCc2[nH]nc(COc3ccccc3)c2C1`, 87.66%.

Turning to `Cc1cn[nH]c1C1COCCN1Cc1cscn1` (stereo unspecified), the “Percent Effect” value came out at 126.8%. Under `O=C1CO[C@H]2CN(Cc3ccc(F)c(F)c3)C[C@H]2N1` stands -16.97%; under `COc1cc(C)c(NC(=O)NCCn2cccc2)cc1OC`, 2.296%; under `COCC(=O)N1CC2(CCN(c3ccccc3)C2)C1`, 10.91%.

On to `CCCc1cc(=O)[nH]c(-c2cccc(CN3CCN4CCCC4C3)c2)n1` (stereo unspecified), for which the “Percent Effect” value was found to be -7.506%.

In the case of `CC(C)n1ccnc1CN1CCCN(C(=O)CC2C=CCC2)CC1` (stereo unspecified), the “Percent Effect” value is 11%.

With `CC(=O)c1cc(C(=O)NC2(c3ccc(Br)cc3)CC2)n(C)c1`, the “Percent Effect” value is recorded as -0.634%. The same measure for `Cc1ccc(NC2CCN(C(=O)Cc3ccc(C)s3)CC2)nn1`: 88.11%. Turning to `CNc1cncc(C2CCCN2Cc2ccn(C)n2)n1` (stereo unspecified), the “Percent Effect” value is 90.43%. `CC(C)=CCC/C(C)=C/CN1CCN(C)C2(CCNC(=O)CC2)C1` (stereo unspecified): the “Percent Effect” value is given as 14.94%. The same measure for `CC(C)(C)C(=O)NCCC1CN(Cc2ccccc2F)CCO1` (stereo unspecified): -7.627%; for `CN1CCC(n2nc(Cc3cccc(Cl)c3)nc2Cn2ccnc2)CC1`: -3.422%; for `CN(C)CCN1CCOCC2(C1)CN(Cc1ccco1)CCO2.O=C(O)C(F)(F)F.O=C(O)C(F)(F)F.O=C(O)C(F)(F)F` (stereo unspecified): 27%. The same measure for `CC(C)(C)c1cc(C[C@H]2CNCC[C@H]2CC(=O)NCc2cccs2)no1`: 1.711%; for `O=C(CO)N1CCN(S(=O)(=O)CCCF)CC1`: -8.107%; for `Cc1nn(C)c(N(C)C)c1CNC(C)COc1ccccc1F` (stereo unspecified): 101.5%.

Regarding `CCN1CCN(S(=O)(=O)c2cnc(NC(C)=O)s2)CC1`, the “Percent Effect” value was determined as -4.735%.
